We go through 19 compounds from PubChem BioAssay (Tox21).

Assay [1] is described as follows: qHTS RealTime-Glo MT Cell Viability Assay in HepG2 cells - 8 hour (AID 1224873). Note: nearly all actives have a fitted effect of over 55% in size. The essentials: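 HepG2 cells mixed with RealTime-Glo MT reagents (NanoLuc plus cell-permeant prosubstrate) were seeded at 600 cells/well, incubated 5 h at 37 C/5% CO2, then pinned with compounds in DMSO; nonlytic luminescence tracked viability during 40 h treatment.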
(In general: In qHTS, concentration-response curves come from the screen itself.)

Assay [2] is described as follows: A CellTox Green Cytotoxicity Assay to monitor cytotoxicity in HEK293 cells - 24 hour (AID 1224875). Note: nearly all actives have a fitted effect of over 45% in size. Note: potency is the fitted concentration of half-maximal effect. The essentials: (§1)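 Fluorescence from a DNA-binding dye excluded by viable cells was measured repeatedly in the same HEK293 wells (600 cells/well) during continuous compound exposure at 37 C. Each assay gives one read point: 0, 8, 16, 24, 32 or 40 h.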
A short description of assay [3]: A CellTox Green Cytotoxicity Assay to monitor cytotoxicity in HepG2 cells - 16 hour (AID 1224876). Note: nearly all actives have a fitted effect of over 45% in size. The method, boiled down: (§2)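 Real-time cytotoxicity: fluorescence of a cell-impermeant cyanine dye binding DNA of dead HepG2 cells, measured repeatedly (0–40 h) during compound exposure at 37 C. Cells seeded 600/well with reagent, dosed after 5 h.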
Assay [4] can be described thus: qHTS RealTime-Glo MT Cell Viability Assay in HepG2 cells - 32 hour (AID 1224877). Note: nearly all actives have a fitted effect of over 55% in size. The essentials:
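Compound treatment began 5 h after plating HepG2 cells (600/well) with NanoLuc luciferase and prosubstrate. Plates stayed at 37 C for 40 h; luminescence was captured at six time points, 0 h through 40 h.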

The nature of assay [5]: qHTS RealTime-Glo MT Cell Viability Assay in HEK293 cells - 0 hour (AID 1224880). Note: top concentration of the series differs between compounds; nearly all actives have a fitted effect of over 45% in size. The method, boiled down: (§3)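 Luminescence, which tracks viable cell number through reduction of the prosubstrate to a NanoLuc substrate, was read over continuous 37 C culture. Cells (600/well) were premixed with reagent and rested 5 h before 23 nL of compound in DMSO was pinned.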
Assay [6] in a line: A CellTox Green Cytotoxicity Assay to monitor cytotoxicity in HEK293 cells - 32 hour (AID 1224881). Note: nearly all actives have a fitted effect of over 40% in size. Note: potency is the fitted concentration of half-maximal effect. The essentials:
as §1

A short description of assay [7]: qHTS RealTime-Glo MT Cell Viability Assay in HEK293 cells - 40 hour (AID 1224874). Note: nearly all actives have a fitted effect of over 50% in size. Note: potency is the fitted concentration of half-maximal effect. To be noted: RealTime-Glo luminescence; max response: active compounds read low. The essentials:
as §3

The nature of assay [8]: A CellTox Green Cytotoxicity Assay to monitor cytotoxicity in HepG2 cells - 24 hour (AID 1224878). Note: nearly all actives have a fitted effect of over 45% in size. The essentials:
as §2

Assay [9] is described as follows: A CellTox Green Cytotoxicity Assay to monitor cytotoxicity in HepG2 cells - 40 hour (AID 1224879). Note: nearly all actives have a fitted effect of over 40% in size. The essentials: as §2

Inconclusive results are not listed. Values without a mark were called inactive. Calls of active or inactive are those of the source. Calls come from the whole dose curve; as a rule, active = well fitted curve in the direction sought with a large enough effect in the repeat runs; inconclusive = weak or mixed curves; inactive = no such curve, though single readings can be large; an effect the other way counts as inactive or inconclusive.
% is set by controls: 0 for no effect and ±100 for the full control effect.

Consider `[As]#[In]`, for which the Potency result in assay [1], in assay [2], in assay [3], in assay [4] and in assay [6] was “inactive” in each case. For the same compound, in assay [5], the compound was classed as inactive.

As to `Cc1nc(N)nc(N)n1`, the max response in assay [7] was -3.78%. Further, the Potency entry in assay [2], in assay [3], in assay [4], in [8], in assay [9] and in assay [6] was “inactive” in each case. In addition, the result in [5] was inactive.

For `O=C(O)C(Br)CBr` (stereo unspecified), the Potency entry in assay [1], in [2], in assay [3], in assay [4], in [9] and in assay [6] was “inactive” in each case. Further, the max response in [7] was 26%. Moreover, in assay [5], the call was inactive.

With `CN/C(=N\[N+](=O)[O-])NCC1CCOC1` (stereo unspecified), the max response in assay [7] was 4.22%. The Potency entry in assay [2], in [3], in [4], in [8], in assay [9] and in [6] was “inactive” each time. Moreover, in [5], the compound was classed as inactive.

`CCCCC(=O)Cl`: the Potency result in assay [1], in assay [2], in assay [3], in assay [4], in assay [9] and in [6] was “inactive” throughout. Further, the max response in [7] is 5.77%. In assay [5], the compound was called inactive.

Regarding `Cc1ncc2n1-c1ccc(Cl)cc1C(c1ccccc1F)=NC2`, the Potency result in assay [1], in assay [2], in [3], in assay [4], in [9] and in assay [6] was “inactive” each time. In addition, in assay [7], the Potency is 19 µM (active). For the same compound, the compound was classed as inactive in assay [5].

As to `C#C[C@]1(O)C=C[C@H]2[C@@H]3CCC4=CC(=O)CC[C@@H]4[C@H]3CC[C@@]21CC`, the Potency result in assay [1], in [2], in assay [3], in assay [4], in assay [8] and in [9] was “inactive” each time. Moreover, the Potency result in assay [6] was “inactive”. For the same compound, the call in [5] was inactive.

For `CC(Oc1ccc(Oc2ncc(C(F)(F)F)cc2Cl)cc1)C(=O)O` (stereo unspecified), the Potency result in [1], in [2], in assay [3], in [4], in assay [8] and in [6] was “inactive” in each case. Moreover, the compound was called inactive in assay [5].

Regarding `c1coc(-c2nc3ccccc3[nH]2)c1`, the Potency entry in assay [1], in assay [2], in assay [3], in [4], in assay [8] and in assay [9] was “inactive” each time. For the same compound, in [6], the Potency entry is “inactive”. For the same compound, the result in assay [5] was inactive.

In the case of `CC(C(O)c1ccccc1)N(C)C/C=C/c1ccccc1` (stereo unspecified), the max response in [7] is -19.6%. Further, the Potency result in assay [2], in [3], in [4] and in assay [6] was “inactive” throughout. For the same compound, the result in assay [5] was inactive.

On to `CCOC(=O)NC(=S)Nc1ccccc1NC(=S)NC(=O)OCC`, for which the Potency result in assay [1], in assay [2], in assay [3], in assay [4], in assay [8] and in assay [6] was “inactive” throughout. Besides, the outcome in assay [5] was inactive.

Regarding `CC1(C(=O)Nc2ccc(O)c(Cl)c2Cl)CCCCC1`, the Potency entry in assay [1] and in [4] was “inactive” in each case. Moreover, the outcome in assay [5] was inactive.

Consider `CC(=O)[C@H]1CC[C@H]2[C@@H]3CC[C@H]4C[C@H](O)CC[C@]4(C)[C@H]3C(=O)C[C@]12C`, for which, in assay [7], the max response is -27.6%. Besides, the Potency result in [2], in assay [3], in [4], in assay [8], in assay [9] and in assay [6] was “inactive” throughout. Besides, the compound was called inactive in assay [5].

`CCC(=O)c1ccccc1`: the Potency result in assay [1], in assay [2], in [3], in assay [4], in assay [9] and in assay [6] was “inactive” throughout. The max response in assay [7] was 5.66%. Also, in assay [5], the compound was called inactive.

For the compound `COc1ccc2c(c1OC)CN1CCc3cc4c(cc3C1C2)OCO4` (stereo unspecified), the Potency result in assay [1], in assay [2], in [3], in assay [4], in assay [8] and in assay [9] was “inactive” in each case. Also, the Potency result in [6] is “inactive”. The compound was classed as inactive in assay [5].

On to `[Cl][Sn]([Cl])([Cl])[Cl]`, for which the Potency entry in [1], in assay [3], in [4], in [8] and in assay [9] was “inactive” in each case. Besides, the outcome in [5] was inactive.

With `CC(C)CC(N(C)C)C1(c2ccc(Cl)cc2)CCC1` (stereo unspecified), the Potency result in assay [1] and in assay [4] was “inactive” each time. The max response in [7] was -6.91%. In addition, the Potency in [2] and in assay [6] was 23.9 µM (active) each time. For the same compound, the result in [5] was inactive.

As for `CCCSP(=O)(OCC)Oc1ccc(Br)cc1Cl` (stereo unspecified), the max response in assay [7] was -3.49%. Further, the Potency result in [2], in assay [3], in assay [4], in assay [9] and in assay [6] was “inactive” each time. Also, in [5], the compound was classed as inactive.

For `O=C(Oc1ccc(Br)cc1)N1CCN2CCC1CC2`, the Potency entry in assay [1], in [2], in [3], in [4], in assay [9] and in [6] was “inactive” in each case. The max response in [7] was -0.781%. Further, the compound was classed as inactive in assay [5].
